FEN1 inh: inhibitors of human flap endonuclease 1; 390,000 compounds, 0.35% hits; P39748; Potency, µM (doses to about 114 µM), most hits filed as inhibitors; AID 588795; Recombinant FEN1 flap cleavage, fluorescence, 15 min; also: nearly all actives have a fitted effect of over 65% in size
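Nuclease activity of 10 nM FEN1 was measured after 15 min of room-temperature exposure to titrated compounds, by adding 50 nM flap substrate and reading plates at 0 and 15 min.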
Pol eta inh: inhibitors of human DNA polymerase eta | 390,000 compounds, 1.2% hits | AID 588591 | Potency, µM (highest dose often 114 µM), hits mostly inhibitors | Q9Y253 | recombinant Pol eta, fluorescent DNA replication assay
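Fluorescent replication assay: 50 nM final substrate added after a 15 min room-temperature compound preincubation with 10 nM enzyme. Signal taken at 0 min and again at 10 min.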
Pol iota inh: blocks human DNA polymerase iota activity. Pol iota fluorescent replication assay, 10 min. Potency, µM (series often up to 115 µM), hits mostly inhibitors. 390,000 compounds, 1% hits. AID 588590
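Pol iota at 10 nM preincubated 15 min with compounds at room temperature; reaction started with fluorescent substrate, 50 nM final. Fluorescence read kinetically at 0 and 10 min; buffer-only wells as negative control.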
WRN inhibitor: blocks human WRN helicase; Q14191; WRN helicase unwinding, fluorescent forked duplex, kinetic; Potency, µM (top dose mostly 114 µM), usual class: inhibitors; 360,000 compounds, 0.46% hits; also: nearly all actives have a fitted effect of over 55% in size
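Enzyme (20 nM final) and test compound sit together 15 min at room temperature before substrate addition. Substrate is a single-forked duplex oligonucleotide (100 nM) labelled with fluorophore and quencher, with 2 mM ATP; helicase unwinding raises red fluorescence, read kinetically.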
Pol kappa inh: inhibitors of human DNA polymerase kappa; 400,000 compounds, 0.53% hits; purified Pol kappa, fluorescent DNA synthesis assay, 10 min; Q9UBT6; AID 588579; Potency, µM (series often up to 107 µM), hits mostly inhibitors
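Here, compound and 10 nM enzyme are combined for 15 min at room temperature; adding 50 nM substrate (final) starts DNA synthesis, tracked by fluorescence at 0 and 10 min against buffer-only wells.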
Pol beta inh: DNA polymerase beta (human) inhibition; Potency, µM (titrated, usually from 114 µM), hits mostly inhibitors; AID 485314; 340,000 compounds, 1.3% hits; Pol beta primer extension/strand displacement, fluorescence kinetic
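Pol beta (10 nM) was preincubated with compound for 15 min at room temperature. The reaction was then started with 50 nM substrate and read immediately and after a further 10 min at room temperature.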
A number is an active result; – = inactive; ? = inconclusive; · = no result given; ! = a repeat was not active; [ ] = dose if it differs, or a comment. A selection: hits, their analogues and other compounds. The true share with any hit is near 2.4%. Calls follow the shape of the dose curve; as a rule, active = well fitted curve in the direction sought with a large enough effect; inconclusive = small, poorly fitted or top-dose-only effect, or another doubt; inactive = no such curve, though single readings can be large; an effect the other way counts as inactive or inconclusive.

SMILES | FEN1 inh | Pol eta inh | Pol iota inh | WRN inhibitor | Pol kappa inh | Pol beta inh
Cc1ccc(C)c(N2CCN(C(=O)C3CCN(c4nc5ccc(C)cc5[nH]4)CC3)CC2)c1 | – | – | – | · | – | –
Cc1ccc2nc(-c3ccccc3F)c(Nc3ccc(Cl)cc3)n2c1 | – | – | – | · | – | ?
O=C(CSCCSCC(=O)c1ccco1)c1ccco1 | · | · | · | · | · | 28µM
C#CCCc1cocc1/C=[N+](\[O-])c1ccc(C(=O)OCC)cc1 | – | – | 35µM | – | ? | ·
O=C(Nc1ccc2nc(-c3cccs3)[nH]c2c1)c1ccco1 | – | ? | ? | – | – | 32µM
CCOc1nc(N=C(N)N)nc2c(C)cccc12 | 45µM | – | – | –[11.6 µM] | – | –
O=C(Nc1ccccc1Cc1ccccc1)c1ccccc1NS(=O)(=O)c1ccc(Cl)s1 | ? | 79µM | – | – | – | ?
Cc1cccc(C(=O)N2CCc3cc(CNC(=O)c4ccco4)ccc32)c1 | – | – | – | · | – | –
Cc1ccnc(NS(=O)(=O)c2ccc(NC(=O)Cc3cccs3)cc2)n1 | ? | 2.51µM | 14.1µM | 39.8µM | 31.6µM | 20µM
CC(CNC(=O)c1sc2ncccc2c1-n1cccc1)c1ccccc1 (stereo unspecified) | – | – | – | · | – | –
CCC(CC)C(=O)Nc1ccc(S(=O)(=O)N2CCC(c3nc4ccccc4s3)CC2)cc1 | – | – | – | · | – | –
O=c1c(Cl)c(N/N=C/c2ccc(Cl)cc2)cnn1-c1ccccc1 | ? | ? | 28µM | ? | ? | 18µM
O=C(CSc1nnc2c3ccccc3c3ccccc3c2n1)Nc1ccccc1F | – | 31.6µM | – | ? | – | 11.2µM
CC(=O)C1=C(O)C(=O)N(Cc2ccccc2)C1c1ccco1 (stereo unspecified) | – | 44.7µM | ? | – | – | ?
N[C@H](C(=O)O)[C@@H]1C[C@@H]1C(=O)O | · | · | · | · | –[19.4 µM] | ·
COc1ccc(S(=O)(=O)NCc2cccnc2)cc1NC(=O)c1ccccc1C | – | ? | 40µM | – | – | ·
O=C(O)Cn1cnc2scc(-c3cccs3)c2c1=O | – | 20µM | ? | – | – | 20µM
COc1ccc(-c2nc3sc(CCNC(=O)C(=O)Nc4ccc(OC)c(OC)c4)c(C)n3n2)cc1 | – | – | – | · | – | –
COc1ccc(S(=O)(=O)n2nc(OC(C)=O)cc2N)cc1 | 45µM | – | ? | –[11.6 µM] | – | ?
CC(=O)c1cccc(NC(=O)CSc2nc3c(=O)n(C)c(=O)n(C)c3n2C)c1 | – | – | – | · | – | –
CC(C)S(=O)(=O)C1=NSC2=NC(=O)/C(=C\c3ccc(-c4ccccc4)o3)C(=N)N21 | ? | 18µM | – | ? | ? | 79µM
Cc1ccc(S(=O)(=O)c2nc(-c3ccco3)oc2SCC(C)C)cc1 | – | – | – | · | – | –
CCc1ccc(/C=C/C(=O)C2C(=O)c3ccccc3C2=O)cc1 | – | – | ? | – | – | –
Cc1ccc(NC(=O)CC2SC(=O)N(c3ccccc3)C2=O)cc1 (stereo unspecified) | – | – | – | ? | – | –
CCOc1ccc(N=C2NC(=O)/C(=C/C(=O)OC)S2)cc1 | – | – | – | – | – | –
N#CCCN(Cc1ccccc1)C(=O)c1cccs1 | – | – | – | – | – | 0.159µM
O=C(Nc1ccccc1)c1ccccc1NS(=O)(=O)c1ccc(Cl)s1 | – | – | – | – | – | –
Cc1ccc(S(=O)(=O)N2CCCCC2C(=O)NCc2ccco2)cc1 (stereo unspecified) | – | ? | 89.1µM | – | – | –
CCOc1ccccc1CNC(=O)CCCN1C(=O)c2cccnc2Oc2ccc(Cl)cc21 | – | – | – | · | – | –

Compound activity as filed in PubChem BioAssay.
